We go through 40 molecules from PubChem BioAssay (NCATS).

Molecules are shown by their SMILES. Activity calls are given as the source filed them. Calls come from the whole dose curve; as a rule, active = well fitted curve in the direction sought with a large enough effect; inactive = no such curve, though single readings can be large or run the other way.

This assay can be described thus: qHTS for small molecule inhibitors of Yes1 kinase: Counter Assay (AID 686950).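 Note: no kinase present so only ADP-Glo detection of a fixed ADP amount is tested; luminescence from ADP-Glo reporting ADP in a fixed ATP and ADP mixture; 0% = DMSO wells with ATP plus ADP and -100% = ATP-only wells without ADP.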 The settings on record: series mostly up to 76.9 µM; activity change, negative = inhibition: at the top concentration. The text has this: The Src family of non-receptor protein tyrosine kinases contains nine members, including Yes1, Src, Fyn, Lyn, and […]. These kinases have important roles in a variety of cellular functions, such as cell proliferation, survival, and differentiation. Src, the most well characterized member of this family, has been previously identified as a proto-oncogene. […] In melanoma, it has been shown that Yes1, and not other family members, such as Src, is functionally involved in the malignant phenotype. Additionally, a recent study examining the downregulation of Yes1 by shRNA found significant effects on cell survival/growth for basal-like and Her2-positive breast cancers. Despite the potential for Yes1 to be a target for the above-described cancers, there are very few reports on the identification of potent and selective inhibitors of Yes1 kinase. Antagonists of Yes1 would further elucidate Yes1 biology and help to confirm whether Yes1 is a viable target for therapeutic intervention in a variety of cancers.
A compound that inhibits Yes1 could be important for the treatment of various cancers in which Yes1 is highly expressed and can also be used as a tool compound to help further elucidate Yes1 biology. To that end, we have developed a sensitive HTS biochemical assay for Yes1 activity. This assay was screened against several small compound libraries to look for modulators of activity. The cherrypicked compounds were screened against this counter assay, which evaluates whether the compounds have any effect on the ADP-Glo detection kit. Compounds that show inhibition in this assay have interference with the detection system. Inactivity is the desired output for this assay.
NIH Molecular Libraries Probe Production Centers Network [MLPCN]
NIH Chemical Genomics Center [NCGC]
Two microliter of buffer (columns 1-48) are dispensed into Greiner, white solid-bottom 1536-well assay plates. Compounds (23 nL) are then transferred via Kalypsys pin tool equipped with 1536-pin array (10 nL slotted pins, V&P Scientific, San Diego, CA). The library compounds are in columns 5-48 and columns 1-4 serve as controls with DMSO. Following addition of compound and a 20 minute incubation, 1 uL of substrate/product mix (ATP and ADP from Sigma-Aldrich, St. Louis, MO) is added to columns 1, 2, 5-48 and 1 uL of substrate (ATP) is added to columns 3-4, and the plate is incubated for 60 minutes at room temperature. The amount of ADP is then quantified by the ADP-Glo Kit (Promega, Madison, WI). First, 2 uL of the first kit reagent is added, and the reaction is incubated for 45 minutes; then, 4 uL of the second kit reagent are added and the reaction is incubated for 30 minutes at which time the luminescence is read on a Viewlux plate reader (Perkin-Elmer, Waltham, MA). The final concentration of reagents in the reaction are 0.08 mM ATP and 0.02 mM ADP (or 0.1 mM ATP in the no ADP control columns), 100 uM EGTA, 10 mM MgCl2, 50 mM Tris pH 7.5, 1 mM DTT, 150 mM NaCl, 0.01% Brij-35, and 5% glycerol. Data are normalized to DMSO-treated control columns with ATP and […] (maximum signal) and with just ATP (minimum signal).
A general note: In qHTS, concentration-response curves come from the screen itself.
In the case of `CN(c1ccc(NC(=O)NCCN2CCOCC2)cc1)c1ccnc(Nc2ccc(CS(C)(=O)=O)cc2)n1`, the “activity change, negative = inhibition” value is -1.16% (inactive). Regarding `CCn1c(-c2nonc2N)nc2c(C#CC(C)(C)O)nc(OC(CN)c3ccccc3)cc21` (stereo not given), the “activity change, negative = inhibition” value is 3.17% (inactive). Regarding `NC(=O)c1ccc2c(-c3ccnc(NCCCO)n3)c(-c3ccc(F)cc3)nn2c1`, the “activity change, negative = inhibition” value was 3.47% (inactive). The same measure, in the same setting: in the case of `CC(C)=Cc1cccc2[nH]c(O)c(N=Nc3ccc(S(N)(=O)=O)cc3)c12` it was 4.79% (inactive); in that of `CCc1nccc2c1nc(-c1nonc1N)n2CC`, 4.09% (inactive); in that of `Cc1cccc(Nc2ncc(-c3ccccc3)o2)c1`, -3.11% (inactive).

Regarding `Cc1cc(O)cc(C)c1C=Cc1cncc(C(=O)OC(C)(C)C)c1`, the “activity change, negative = inhibition” value is -0.295% (inactive). Same read-out and setting: in the case of `NS(=O)(=O)c1cccc(-c2cc3ccncc3cc2OCc2ccccc2)c1` it was 0.371% (inactive).

As for `O=C(Nc1ccc(Oc2ccc3nc(NC(=O)c4ccco4)[nH]c3c2)cc1)Nc1cc(C(F)(F)F)ccc1F`, the “activity change, negative = inhibition” value was 5.02% (inactive).

On to `O=C(Nc1n[nH]c2cc(-c3ccc(F)cc3)ccc12)C1CC1`, for which the “activity change, negative = inhibition” value was 4.33% (inactive). Same read-out and setting: in the case of `C=C1C(=C/C=C2\CCC[C@]3(C)[C@@H]([C@H](C)/C=C/[C@H](C)C(C)C)CC[C@@H]23)C[C@@H](O)C[C@@H]1O` it was 3.31% (inactive); in that of `NS(=O)(=O)c1ccc(N=Nc2c(O)[nH]c3ccc(C(=O)NCc4ccncc4)cc23)cc1`, 6.21% (inactive); in that of `Nc1nc(-c2ccc(F)cc2)c(-c2ccc3ncccc3n2)s1`, 6.84% (inactive). In the case of `COc1cc(C=NNc2ncnc3c2cnn3C(C)C)ccc1O`, the “activity change, negative = inhibition” value was 3.6% (inactive). The same measure, in the same setting: in the case of `COC(=O)Nc1nc2ccc(Oc3ccc(NC(=O)Nc4ccccc4)cc3)cc2[nH]1` it was 5.64% (inactive); in that of `COC(=O)Nc1nc2ccc(Sc3ccc(NC(=O)Nc4cc(C(F)(F)F)ccc4F)cc3)cc2[nH]1`, 4.44% (inactive); in that of `CCc1ccc(Oc2nccc(-c3c(-c4ccc(F)cc4)ncn3C3CCNCC3)n2)cc1`, 1.13% (inactive). On to `Clc1ccc(CNc2nccc(-c3cnn4ncccc34)n2)cc1`, for which the “activity change, negative = inhibition” value was 7.8% (inactive). Take `CCc1cccc(CC)c1C=Cc1cncc(C(=O)NC)c1`: the “activity change, negative = inhibition” value is 0.871% (inactive). Regarding `Nc1nc(-c2ccccn2)c(-c2ccc3ncccc3n2)s1`, the “activity change, negative = inhibition” value is 2.75% (inactive). For `Nc1nccc(-c2c(-c3ccc(F)cc3)ncn2CCCN2CCOCC2)n1`, the “activity change, negative = inhibition” value was 7.39% (inactive). `CCCN1CCC(c2ccc(Nc3nc(Nc4cc(F)ccc4C(N)=O)c4cc[nH]c4n3)c(OC)c2)CC1`: the “activity change, negative = inhibition” value is 116% (inactive). On the same count and under the same terms, in the case of `CC(C)(CO)CNC(=O)c1ccc2[nH]c(O)c(N=Nc3ccc(S(N)(=O)=O)cc3)c2c1` it was 0.7% (inactive); in that of `CCn1c(-c2nonc2N)nc2ccccc21`, 2.83% (inactive). Regarding `CCCN(CCS(C)(=O)=O)Cc1ccc(-c2ccc3ncnc(Nc4ccc(OCc5cccc(F)c5)c(Cl)c4)c3c2)o1`, the “activity change, negative = inhibition” value was -0.203% (inactive). Still for that read-out and setting: in the case of `COC(=O)Nc1nc2ccc(Oc3ccc(NC(=O)Nc4cccc(C(=O)O)c4)cc3)cc2[nH]1` it was 2.02% (inactive); in that of `COc1ccc2nc3c4nc5ccc(OC)cc5c4c4c(=O)[nH]c(=O)c4c3c2c1`, -2.58% (inactive). Regarding `CS(=O)(=O)CCNCc1ccc(-c2ccc3ncnc(Nc4ccc(OCc5ccccc5)c(Br)c4)c3c2)o1`, the “activity change, negative = inhibition” value was 6.79% (inactive). In the case of `CC(=O)Nc1cccc(C#Cc2cncnc2Nc2ccc(OCc3cccc(F)c3)c(Cl)c2)n1`, the “activity change, negative = inhibition” value is 4.46% (inactive). `NS(=O)(=O)c1ccc(N=Cc2c(O)[nH]c3ccc4ncsc4c23)cc1`: the result was inactive. In the case of `O=S1CCN(Cc2ccc(-c3ccc4ncnc(Nc5ccc(OCc6ccccc6)c(F)c5)c4c3)o2)CC1`, the “activity change, negative = inhibition” value is 5.75% (inactive). On the same count and under the same terms, in the case of `CS(=O)(=O)CCNCc1ccoc1-c1ccc2ncnc(Nc3ccc(OCc4ccccc4)cc3)c2c1` it was 0.973% (inactive).

Regarding `O=C1NC(=O)C(c2cccc(Cl)c2)=C1Nc1ccc(Cl)c(C(=O)O)c1`, the “activity change, negative = inhibition” value is 4.85% (inactive). `COc1cc(Nc2nccc(-c3cnn4ncccc34)n2)cc(OC)c1`: the “activity change, negative = inhibition” value was 4.59% (inactive). As for `CCC(=O)Nc1ccc(C)c(-c2ccc(C(=O)NCC3CC3)cc2)c1`, the “activity change, negative = inhibition” value was 2.01% (inactive). In the case of `COc1cc(N2CCN(C(C)C)CC2)ccc1Nc1nc(Nc2ccc(F)cc2C(N)=O)c2cc[nH]c2n1`, the “activity change, negative = inhibition” value was 258% (inactive). The same measure, in the same setting: in the case of `Fc1ccc(-c2c(-c3ccncc3)nc3n2CCS3)cc1` it was 0.28% (inactive); in that of `Cc1cc(-c2ccco2)cc(C)c1C=Cc1cncc(-c2nn[nH]n2)c1`, 18.7% (inactive); in that of `Cc1cc(O)cc(C)c1C=Cc1cncc(C(=O)N(C)C)c1`, 3.19% (inactive).

As to `CC1=C(C(=O)Nc2ccc3[nH]ncc3c2)C(c2ccc(F)cc2)N=C(c2ccc(C(F)(F)F)nc2)N1` (stereo not given), the “activity change, negative = inhibition” value is 0.65% (inactive).
